Measurements published in PubChem BioAssay (NCATS).
Results filed as inconclusive are left out. Calls of active or inactive are those of the source. Unless noted, the call rests on the fitted dose curve; in most records, active means well fitted cell-killing curve with a large enough effect; inconclusive means small, poorly fitted or top-dose-only effect; inactive means flat fitted curve, though single readings scatter.

What was measured:
[1] = Cell Viability - LYMP2-025 (AID 976);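 further: series mostly up to about 92 µM; plate controls were DMSO only for no effect and tetraoctylammonium bromide control for full effect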
Method in brief: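 Human lymphoblastoid LYMP2-025 cells (2500/well) were pre-incubated 5 hr at 37 C, then treated with compounds for 24 hr at 37 C in complete medium. Viability was read as intracellular ATP by CellTiter-Glo luminescence; AC50 from Hill fits.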

[2] = Cell Viability - LYMP2-002 (AID 977);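 further: series mostly up to about 92 µM; compound exposure lasted 24 h at 37 °C; plate controls were DMSO only for no effect and 92 µM tetraoctylammonium bromide for full effect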
Method in brief: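 Human lymphoblastoid LYMP2-002 cells, 2500 per well, exposed to compounds for 24 h at 37 C in complete medium; viability read as intracellular ATP by CellTiter-Glo luminescence, AC50 from Hill fits.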

[3] = Cell Viability - LYMP2-006 (AID 978); further: series mostly up to about 92 µM; on the % scale 0 is the no-effect control and ±100 the full control effect; nearly all actives have a fitted effect of over 60% in size
Method in brief: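 Human lymphoblastoid cells (LYMP2-006), 2500/well in complete medium, were treated with compound for 24 hr at 37 C. Cellular ATP was read by CellTiter-Glo luminescence after 30 min, and AC50 values came from Hill-equation fits of concentration-response data.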

[4] = Cell Viability - LYMP2-007 (AID 979);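 further: cells exposed to compound for 24 h before reading; 0% = DMSO only and the negative end = 92 µM tetraoctylammonium bromide; nearly all actives have a fitted effect of over 60% in size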
Method in brief: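 Human lymphoblastoid cells (2500/well) were plated in complete medium, incubated 5 hr at 37 C, then exposed to compounds for 24 hr at 37 C. Intracellular ATP was read by CellTiter-Glo luminescence after 30 min at room temperature; AC50 from Hill fits.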

[5] = Cell Viability - LYMP2-008 (AID 980); further: on the % scale 0 is the no-effect control and ±100 the full control effect; nearly all actives have a fitted effect of over 60% in size
Method in brief: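 Human lymphoblastoid cells (2500/well) were plated, held 5 hr at 37 C, then exposed to compounds for 24 hr at 37 C in complete medium. Intracellular ATP was read by CellTiter-Glo luminescence; AC50 from Hill-fitted concentration-response.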

[6] = Cell Viability - LYMP2-010 (AID 981); further: on the % scale 0 is the no-effect control and ±100 the full control effect; nearly all actives have a fitted effect of over 55% in size
Method in brief: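 Human lymphoblastoid LYMP2-010 cells (2500/well) were preincubated 5 hr at 37 C, then exposed to compounds for 24 hr at 37 C in complete medium. Intracellular ATP was measured by CellTiter-Glo luminescence after 30 min at room temperature; AC50 from Hill-fitted concentration-response.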

[7] = Cell Viability - LYMP2-012 (AID 982);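 further: cellular ATP by luciferase luminescence where a drop means cytotoxicity; cells exposed to compound for one day before reading; 0% = DMSO only and full loss = 92 µM tetraoctylammonium bromide; nearly all actives have a fitted effect of over 55% in size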
[8] = Cell Viability - LYMP2-014 (AID 983);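 further: series mostly up to about 92 µM; plate controls were DMSO only for no effect and 92 µM tetraoctylammonium bromide for full effect; nearly all actives have a fitted effect of over 50% in size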
Method in brief: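 Human lymphoblastoid cells (2500/well) were pre-incubated 5 hr at 37 C, then exposed to compounds in complete medium for 24 hr at 37 C. Intracellular ATP was read by CellTiter-Glo luminescence after 30 min at room temperature; AC50 from Hill fits.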

[9] = Cell Viability - LYMP2-016 (AID 984); further: on the % scale 0 is the no-effect control and ±100 the full control effect; nearly all actives have a fitted effect of over 55% in size
Method in brief: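 Human lymphoblastoid LYMP2-016 cells, 2500 per well, treated with compounds for 24 h at 37 C. Viability read as intracellular ATP by CellTiter-Glo luminescence after 30 min at room temperature; AC50 from Hill fits of concentration-response.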

[10] = Cell Viability - LYMP2-018 (AID 985);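 further: compound exposure lasted 24 hr at 37 °C; plate controls were DMSO only for no effect and tetraoctylammonium bromide at 92 µM for full effect; nearly all actives have a fitted effect of over 50% in size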
Method in brief: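 Human lymphoblastoid cells (2500/well) were pre-incubated 5 hr at 37 C, then exposed to compounds for 24 hr at 37 C in complete medium. Viability was read as intracellular ATP by CellTiter-Glo luminescence; AC50 values came from Hill-equation fits.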

[11] = Cell Viability - LYMP2-022 (AID 987);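 further: 0% = DMSO alone and full effect = tetraoctylammonium bromide at 92 µM; nearly all actives have a fitted effect of over 55% in size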
Method in brief: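 Human lymphoblastoid cells, 2500/well, preincubated 5 hr at 37 C, then exposed to compounds over a concentration range for 24 hr at 37 C in complete medium. Viability read as intracellular ATP by CellTiter-Glo luminescence after 30 min at room temperature; AC50 from Hill fits.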

[12] = Cell Viability - LYMP2-024 (AID 988);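 further: plate controls were DMSO only for no effect and 92 µM tetraoctylammonium bromide for full effect; nearly all actives have a fitted effect of over 60% in size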
Method in brief: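 Human lymphoblastoid cells (2500/well) in complete medium were preincubated 5 hr at 37 C, then exposed to compounds for 24 hr at 37 C. Intracellular ATP was read by CellTiter-Glo luminescence; AC50 from Hill-equation fits of concentration-response data.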

[13] = Cell Viability - LYMP2-026 (AID 989); further: on the % scale 0 is the no-effect control and ±100 the full control effect; nearly all actives have a fitted effect of over 50% in size
Method in brief: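 Human lymphoblastoid cells (2500/well) in complete medium were preincubated 5 hr at 37 C, then exposed to compounds for 24 hr at 37 C. Cellular ATP was read by CellTiter-Glo luminescence; AC50 from Hill-equation fits of concentration-response data.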

[14] = Cell Viability - LYMP1-002 - Assay at 24 hr (AID 993); further: on the % scale 0 is the no-effect control and ±100 the full control effect
Method in brief: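 Human lymphoblastoid LYMP1-002 cells, 2500/well in complete medium, were treated with compounds for 24 h at 37 C; intracellular ATP was read by CellTiter-Glo luminescence. AC50 values came from Hill-equation fits of qHTS concentration-response data.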

[15] = Cell Viability - LYMP1-002 - Assay at 40 hr (AID 994)
Method in brief: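 Human lymphoblastoid cells, 2500/well in complete medium, were preincubated 5 hr at 37 C, then exposed to compounds for 40 hr at 37 C. Intracellular ATP was read by CellTiter-Glo luminescence after 30 min at room temperature; AC50 from Hill-equation fits.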

[16] = qHTS Assay for Identification of Small Molecule Inducers of Hypoxia Response (AID 2120; active means well fitted curve in the direction sought with a large enough effect in the signal ratio, with a control signal flat, not every such curve was filed as active; the % refers to the signal ratio; further: 0% is about no effect)
Method in brief: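 HRE-beta-lactamase reporter in CellSensor HRE-bla ME-180 cells, 2500 cells/well in Opti-MEM with 0.5% dialyzed FBS; compounds tested as titration series, 17 h at 37 degrees C. CCF4 substrate 2.5 h at room temperature; AC50 from 460/530 nm ratio.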

[17] = molecular target: Bile acid receptor (Homo sapiens) (UniProt Q96RI1); test: qHTS assay for small molecule antagonists of farnesoid X receptor signaling (AID 588526; calls by dose curve; further: on the % scale 0 is the no-effect control and ±100 the full control effect)
Method in brief: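 Antagonist mode: titrated compounds tested against chenodeoxycholic acid stimulation (normalized to 50 uM CDCA and DMSO) in GeneBLAzer HEK293T cells for 16 h. Beta-lactamase read by CCF4 fluorescence; IC50 from Hill fits.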

[18] = molecular target: Glucocorticoid receptor (Homo sapiens) (UniProt P04150); test: qHTS assay for small molecule agonists of glucocorticoid receptor signaling (AID 588532; active means well fitted curve in the direction sought with a large enough effect in the signal ratio, with a control signal flat; the % refers to the signal ratio;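 further: 100% = dexamethasone at 0.1 µM and 0% = DMSO only wells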); conditions: HeLa MMTV-bla, beta-lactamase ratio, agonist, 18 h; stronger effect = higher value; percent of dexamethasone control, DMSO zero
Method in brief: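 MMTV-bla HeLa beta-lactamase reporter cells in 1% charcoal/dextran FBS medium, compounds up to 92 uM for 18 h at 37 C, CCF4 readout; normalized to 0.1 uM dexamethasone (100%), EC50 and efficacy from Hill fits.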

[19] = molecular target: Glucocorticoid receptor (Homo sapiens) (UniProt P04150); test: qHTS assay for small molecule antagonists of glucocorticoid receptor signaling (AID 588533; active means well fitted inhibition curve with a large enough effect in the signal ratio, with a control signal flat, not every such curve was filed as active; the % refers to the signal ratio;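 further: cells stimulated with 2 nM dexamethasone as agonist; on the % scale 0 is the no-effect control and ±100 the full control effect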)
Method in brief: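 Antagonist-mode qHTS: compound titrations added to GRE-bla HeLa cells, then dexamethasone 2 nM final; 18 h, 37 C. CCF4 FRET fluorescence normalized to dexamethasone and DMSO; IC50 from Hill fit.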

[20] = qHTS assay for small molecule antagonists of peroxisome proliferator-activated receptor delta signaling (AID 588535; active means well fitted inhibition curve with a large enough effect in the signal ratio, with a control signal flat, not every such curve was filed as active; the % refers to the signal ratio;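 on max response: cells co-treated with a PPAR-delta agonist as stimulator during compound exposure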); conditions: HEK293T PPARd-UAS-bla, beta-lactamase FRET ratio, 18 h; 460 nm channel
Method in brief: (§1)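 Cells were seeded at 4000 per well in assay medium containing 2% charcoal/dextran FBS and held 5 hrs at 37 C. Compounds were then added for 18 hrs. CCF4 substrate was applied for 2 hrs at room temperature before fluorescence reading.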

[21] = molecular target: Peroxisome proliferator-activated receptor delta (Homo sapiens) (UniProt Q03181); test: as above
Method in brief: as §1

Glucocorticoid receptor (Homo sapiens), sequence (P04150 whole entry, looked up): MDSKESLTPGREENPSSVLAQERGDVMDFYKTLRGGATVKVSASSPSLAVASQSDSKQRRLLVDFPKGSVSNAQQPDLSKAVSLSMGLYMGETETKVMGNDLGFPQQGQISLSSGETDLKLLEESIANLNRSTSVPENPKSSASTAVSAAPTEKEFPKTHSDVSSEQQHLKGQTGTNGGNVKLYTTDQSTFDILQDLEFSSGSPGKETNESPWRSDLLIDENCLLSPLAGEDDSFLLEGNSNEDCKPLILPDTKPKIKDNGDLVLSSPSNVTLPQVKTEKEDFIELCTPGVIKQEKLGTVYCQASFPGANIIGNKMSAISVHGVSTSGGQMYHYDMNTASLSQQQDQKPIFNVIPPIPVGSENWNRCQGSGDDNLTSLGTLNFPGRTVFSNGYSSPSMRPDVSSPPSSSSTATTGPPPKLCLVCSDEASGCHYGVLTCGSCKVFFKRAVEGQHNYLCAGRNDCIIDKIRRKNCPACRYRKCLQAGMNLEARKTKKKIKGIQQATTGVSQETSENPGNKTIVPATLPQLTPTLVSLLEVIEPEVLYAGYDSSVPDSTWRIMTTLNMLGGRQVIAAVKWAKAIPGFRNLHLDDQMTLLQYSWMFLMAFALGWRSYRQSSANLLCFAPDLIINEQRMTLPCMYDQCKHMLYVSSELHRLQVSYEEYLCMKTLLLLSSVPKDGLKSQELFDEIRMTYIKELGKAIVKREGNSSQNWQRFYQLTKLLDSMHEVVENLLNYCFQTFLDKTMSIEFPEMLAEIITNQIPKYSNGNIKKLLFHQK
Peroxisome proliferator-activated receptor delta (Homo sapiens), sequence (Q03181 whole entry, looked up): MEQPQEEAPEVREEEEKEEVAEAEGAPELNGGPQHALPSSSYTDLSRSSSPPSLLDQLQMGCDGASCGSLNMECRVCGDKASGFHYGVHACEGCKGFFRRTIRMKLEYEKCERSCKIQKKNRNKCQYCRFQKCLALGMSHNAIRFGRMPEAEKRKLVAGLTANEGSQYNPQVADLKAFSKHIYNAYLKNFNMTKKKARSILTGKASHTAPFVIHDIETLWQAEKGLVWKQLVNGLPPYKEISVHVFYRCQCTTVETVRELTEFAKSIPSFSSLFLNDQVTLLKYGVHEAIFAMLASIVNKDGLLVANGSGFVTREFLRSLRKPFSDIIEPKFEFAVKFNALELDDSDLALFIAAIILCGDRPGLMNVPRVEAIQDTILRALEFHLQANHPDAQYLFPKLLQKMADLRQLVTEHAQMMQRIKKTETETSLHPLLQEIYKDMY
Bile acid receptor (Homo sapiens), sequence (Q96RI1 whole entry, looked up): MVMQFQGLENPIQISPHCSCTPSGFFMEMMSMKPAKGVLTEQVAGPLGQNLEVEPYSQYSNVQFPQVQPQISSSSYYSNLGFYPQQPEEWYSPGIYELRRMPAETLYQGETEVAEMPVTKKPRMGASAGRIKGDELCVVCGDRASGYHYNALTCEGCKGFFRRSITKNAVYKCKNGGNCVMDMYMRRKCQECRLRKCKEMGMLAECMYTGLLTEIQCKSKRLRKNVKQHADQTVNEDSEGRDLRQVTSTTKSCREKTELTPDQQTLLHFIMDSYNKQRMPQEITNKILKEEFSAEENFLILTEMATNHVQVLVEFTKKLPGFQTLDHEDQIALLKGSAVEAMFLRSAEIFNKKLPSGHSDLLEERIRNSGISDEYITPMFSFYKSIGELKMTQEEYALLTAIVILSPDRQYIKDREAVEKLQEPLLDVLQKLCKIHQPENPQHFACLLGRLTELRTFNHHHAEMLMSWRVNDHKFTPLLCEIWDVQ

O=C(/C=C/c1ccc(O)c(O)c1)O[C@@H](C(=O)O)[C@@H](OC(=O)/C=C/c1ccc(O)c(O)c1)C(=O)O
24.1%: max response [20]
inactive: Potency [1] | Potency [2] | Potency [3] | Potency [4] | Potency [5] | Potency [6] | Potency [7] | Potency [8] | Potency [9] | Potency [10] | Potency [11] | Potency [12] | Potency [13] | Potency [14] | Potency [15] | outcome [16] | outcome [17] | activation [18] 1.43% | Potency [19] | Potency [21]
